This assay can be described thus: HepG2 hepatoma cell viability loss – plate reader, dry powder, cytotoxicity control, dose response (AID 651947). The note with it: ATP luminescence (CellTiter-Glo), 48 h, active compounds read low.

Potency and affinity values are given separately. Inconclusive results are not listed. Values without a mark were called inactive.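 The calls were made as follows: active = luminescence drop in HepG2 cells whose fitted half-effect dose is at most twice the top valid dose; inconclusive = flat curve with 30 to 70% signal loss, or unreliable fit; inactive = the rest.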

As for `Fc1ccc(CSc2nnc(-c3ccccc3)o2)cc1`, the max activity is, setting by setting: (at 0.38 µM) 22%; (at 12 µM) -25.4%.

For the origin of these results see PubChem BioAssay AID651947 (Broad Institute, 2012).
